Results from publication PMC7862700, “An all-to-all approach to the identification of sequence-specific readers for epigenetic DNA modifications on cytosine”.

What was measured:
Assay in all cases: DAPPL (digital affinity profiling via proximity ligation, sequencing); 10 mM Tris-HCl pH 7.5, 50 mM NaCl, 1 mM DTT, 4% glycerol, room temperature, 30 min; GST-TFs on glutathione beads, 16-mer random dsDNA library, 0.1% formaldehyde crosslink after washing; high values mean tight binding
Conditions in all cases: protein: recombinant; tags: N-terminal GST; dsDNA, one strand shown
[1] = target: T1, FEV (Homo sapiens, UniProt Q99581 1-238)
T1 sequence: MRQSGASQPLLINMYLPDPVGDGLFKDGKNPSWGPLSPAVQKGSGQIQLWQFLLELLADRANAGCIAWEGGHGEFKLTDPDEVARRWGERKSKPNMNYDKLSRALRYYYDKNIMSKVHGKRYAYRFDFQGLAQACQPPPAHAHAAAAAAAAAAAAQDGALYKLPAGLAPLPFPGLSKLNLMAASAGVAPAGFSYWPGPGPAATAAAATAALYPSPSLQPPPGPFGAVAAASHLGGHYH
How it was run: (§1)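 Sequencing on an Illumina NextSeq500 followed washing, crosslinking with 0.1% formaldehyde, proximity ligation (BsaI/T4 ligase, 1 h, 37 °C) and PCR amplification of pools that had been incubated for 30 min at room temperature with 200 nmole of a random double-stranded 16-mer DNA library in Tris/NaCl/DTT/glycerol buffer. Each pool held DNA-barcoded human transcription factors, expressed in yeast as GST fusions and captured on glutathione beads, plus a tag-only sample. Binding signal is a hexamer's read frequency for a factor divided by its frequency in the tag-only sample.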

[2] = target: ETV5 (Homo sapiens, UniProt P41161 1-510)
Sequence of ETV5 (P41161 whole entry): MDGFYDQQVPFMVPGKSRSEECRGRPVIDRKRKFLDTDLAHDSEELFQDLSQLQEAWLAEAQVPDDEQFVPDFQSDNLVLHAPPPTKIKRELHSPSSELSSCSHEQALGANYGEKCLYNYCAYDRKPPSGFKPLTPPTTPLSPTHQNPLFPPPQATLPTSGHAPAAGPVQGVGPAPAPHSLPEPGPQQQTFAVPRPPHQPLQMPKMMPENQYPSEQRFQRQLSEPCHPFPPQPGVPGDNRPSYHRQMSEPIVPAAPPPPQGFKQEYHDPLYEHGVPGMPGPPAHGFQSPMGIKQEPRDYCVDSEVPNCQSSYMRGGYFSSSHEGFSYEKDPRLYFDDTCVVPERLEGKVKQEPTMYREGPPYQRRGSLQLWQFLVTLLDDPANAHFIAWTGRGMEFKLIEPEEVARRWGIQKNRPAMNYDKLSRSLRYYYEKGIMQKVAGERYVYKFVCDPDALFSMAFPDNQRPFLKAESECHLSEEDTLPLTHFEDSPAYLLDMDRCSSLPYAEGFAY
How it was run: as §1

[3] = target: T2, SPIC (Homo sapiens, UniProt Q8N5J4 1-248)
T2 sequence: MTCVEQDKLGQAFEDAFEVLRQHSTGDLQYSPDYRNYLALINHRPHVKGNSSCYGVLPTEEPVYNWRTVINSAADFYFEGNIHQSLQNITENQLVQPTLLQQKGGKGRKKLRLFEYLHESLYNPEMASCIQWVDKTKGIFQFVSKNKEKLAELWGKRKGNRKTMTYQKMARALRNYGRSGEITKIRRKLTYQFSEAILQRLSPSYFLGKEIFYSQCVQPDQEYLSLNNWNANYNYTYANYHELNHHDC
How it was run: as §1

[4] = target: ELF4 (Homo sapiens, UniProt Q99607 1-663)
Sequence of ELF4 (Q99607 whole entry): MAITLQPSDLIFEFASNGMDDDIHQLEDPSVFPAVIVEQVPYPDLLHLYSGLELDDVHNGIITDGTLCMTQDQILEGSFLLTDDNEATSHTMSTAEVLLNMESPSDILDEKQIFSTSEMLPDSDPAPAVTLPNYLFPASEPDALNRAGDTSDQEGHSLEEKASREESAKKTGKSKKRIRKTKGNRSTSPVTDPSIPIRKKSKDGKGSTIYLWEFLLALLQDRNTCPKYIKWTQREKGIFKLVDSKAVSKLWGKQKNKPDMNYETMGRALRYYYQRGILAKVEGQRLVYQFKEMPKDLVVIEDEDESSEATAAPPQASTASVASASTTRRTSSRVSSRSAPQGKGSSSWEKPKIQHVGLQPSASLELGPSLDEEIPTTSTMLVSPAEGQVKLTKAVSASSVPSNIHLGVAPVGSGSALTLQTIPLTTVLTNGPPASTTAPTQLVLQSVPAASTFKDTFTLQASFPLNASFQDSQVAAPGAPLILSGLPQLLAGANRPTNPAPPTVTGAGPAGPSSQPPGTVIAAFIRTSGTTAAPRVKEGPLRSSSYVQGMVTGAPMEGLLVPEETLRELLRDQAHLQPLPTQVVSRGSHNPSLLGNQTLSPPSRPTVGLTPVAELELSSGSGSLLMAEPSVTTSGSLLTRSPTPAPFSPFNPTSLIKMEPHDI
How it was run: as §1

[5] = target: T3, ELK4 (Homo sapiens, UniProt P28324-2 1-405)
T3 sequence: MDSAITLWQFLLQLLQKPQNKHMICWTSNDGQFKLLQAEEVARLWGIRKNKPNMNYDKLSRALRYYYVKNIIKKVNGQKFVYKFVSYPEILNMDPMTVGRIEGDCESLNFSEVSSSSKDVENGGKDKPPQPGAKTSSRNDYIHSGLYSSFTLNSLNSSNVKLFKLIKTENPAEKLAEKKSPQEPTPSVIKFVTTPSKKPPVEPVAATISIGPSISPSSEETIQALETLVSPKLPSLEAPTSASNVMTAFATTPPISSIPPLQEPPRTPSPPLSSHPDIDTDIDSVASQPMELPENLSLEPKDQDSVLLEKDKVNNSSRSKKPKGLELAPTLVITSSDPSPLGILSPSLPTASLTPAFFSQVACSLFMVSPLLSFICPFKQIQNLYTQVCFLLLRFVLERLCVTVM
How it was run: as §1

[6] = target: T4, ETV2 (Homo sapiens, UniProt O00321 1-342)
T4 sequence: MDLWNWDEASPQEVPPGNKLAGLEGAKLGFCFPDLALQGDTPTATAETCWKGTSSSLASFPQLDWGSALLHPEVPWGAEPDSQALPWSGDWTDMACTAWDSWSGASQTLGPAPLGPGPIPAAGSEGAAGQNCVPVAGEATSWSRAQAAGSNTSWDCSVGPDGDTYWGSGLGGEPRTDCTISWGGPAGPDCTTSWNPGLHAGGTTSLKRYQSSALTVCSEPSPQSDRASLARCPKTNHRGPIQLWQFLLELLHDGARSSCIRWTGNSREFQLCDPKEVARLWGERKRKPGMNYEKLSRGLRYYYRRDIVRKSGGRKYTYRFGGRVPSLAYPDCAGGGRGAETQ
How it was run: as §1

[7] = target: T5, ELF3 (Homo sapiens, UniProt P78545 1-371)
T5 sequence: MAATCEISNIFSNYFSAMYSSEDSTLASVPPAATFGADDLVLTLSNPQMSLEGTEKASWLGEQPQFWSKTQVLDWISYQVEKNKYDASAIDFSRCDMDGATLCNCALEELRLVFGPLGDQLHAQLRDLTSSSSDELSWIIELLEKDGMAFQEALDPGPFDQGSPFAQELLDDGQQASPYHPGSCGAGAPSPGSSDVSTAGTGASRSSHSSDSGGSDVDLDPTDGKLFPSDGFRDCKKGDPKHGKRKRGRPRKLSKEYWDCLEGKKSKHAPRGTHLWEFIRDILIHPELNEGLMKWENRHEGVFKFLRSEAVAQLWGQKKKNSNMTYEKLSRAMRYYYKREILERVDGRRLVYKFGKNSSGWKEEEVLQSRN
How it was run: as §1

[8] = target: CRX (Homo sapiens, UniProt O43186 1-299)
Sequence of CRX (O43186 whole entry): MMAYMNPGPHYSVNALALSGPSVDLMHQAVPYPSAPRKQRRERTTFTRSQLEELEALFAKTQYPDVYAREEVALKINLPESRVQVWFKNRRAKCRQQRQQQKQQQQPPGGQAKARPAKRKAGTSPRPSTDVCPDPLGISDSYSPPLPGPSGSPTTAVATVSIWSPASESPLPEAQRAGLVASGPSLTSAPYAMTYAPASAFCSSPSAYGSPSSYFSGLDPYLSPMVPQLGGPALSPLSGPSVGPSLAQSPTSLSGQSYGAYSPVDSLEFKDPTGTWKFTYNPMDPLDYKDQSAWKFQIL
How it was run: as §1

[9] = target: ETV1 (Homo sapiens, UniProt P50549 1-477)
Sequence of ETV1 (P50549 whole entry): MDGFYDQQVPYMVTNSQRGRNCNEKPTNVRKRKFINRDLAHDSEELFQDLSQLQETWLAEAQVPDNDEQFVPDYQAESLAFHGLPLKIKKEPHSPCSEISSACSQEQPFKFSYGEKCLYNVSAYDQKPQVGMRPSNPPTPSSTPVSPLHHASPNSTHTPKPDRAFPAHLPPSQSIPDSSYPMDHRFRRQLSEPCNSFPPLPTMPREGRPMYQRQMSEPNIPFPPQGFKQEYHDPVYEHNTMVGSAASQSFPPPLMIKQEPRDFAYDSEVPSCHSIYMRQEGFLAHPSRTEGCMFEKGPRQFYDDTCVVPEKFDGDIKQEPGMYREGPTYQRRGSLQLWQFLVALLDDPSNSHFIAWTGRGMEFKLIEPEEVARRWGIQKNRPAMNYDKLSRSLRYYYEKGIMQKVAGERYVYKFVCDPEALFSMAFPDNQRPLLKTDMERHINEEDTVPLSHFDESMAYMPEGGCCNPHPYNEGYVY
How it was run: as §1

[10] = target: T6, ERF (Homo sapiens, UniProt P50548 1-548)
T6 sequence: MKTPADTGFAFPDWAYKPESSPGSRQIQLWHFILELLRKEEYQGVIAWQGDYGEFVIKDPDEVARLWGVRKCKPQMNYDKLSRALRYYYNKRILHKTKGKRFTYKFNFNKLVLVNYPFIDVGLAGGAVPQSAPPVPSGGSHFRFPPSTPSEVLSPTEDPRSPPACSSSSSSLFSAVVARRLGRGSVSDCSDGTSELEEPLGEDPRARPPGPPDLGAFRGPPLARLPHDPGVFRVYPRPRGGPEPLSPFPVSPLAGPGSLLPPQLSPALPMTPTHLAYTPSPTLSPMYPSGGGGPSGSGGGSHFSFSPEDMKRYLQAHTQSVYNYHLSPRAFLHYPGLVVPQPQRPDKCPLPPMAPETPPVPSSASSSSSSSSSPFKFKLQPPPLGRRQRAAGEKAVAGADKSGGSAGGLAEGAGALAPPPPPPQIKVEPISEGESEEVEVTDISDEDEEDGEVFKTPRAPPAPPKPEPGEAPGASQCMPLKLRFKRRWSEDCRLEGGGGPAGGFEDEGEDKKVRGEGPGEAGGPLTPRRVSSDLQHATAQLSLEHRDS
How it was run: as §1

[11] = target: T7, ETV3L (Homo sapiens, UniProt Q6ZN32 1-361)
T7 sequence: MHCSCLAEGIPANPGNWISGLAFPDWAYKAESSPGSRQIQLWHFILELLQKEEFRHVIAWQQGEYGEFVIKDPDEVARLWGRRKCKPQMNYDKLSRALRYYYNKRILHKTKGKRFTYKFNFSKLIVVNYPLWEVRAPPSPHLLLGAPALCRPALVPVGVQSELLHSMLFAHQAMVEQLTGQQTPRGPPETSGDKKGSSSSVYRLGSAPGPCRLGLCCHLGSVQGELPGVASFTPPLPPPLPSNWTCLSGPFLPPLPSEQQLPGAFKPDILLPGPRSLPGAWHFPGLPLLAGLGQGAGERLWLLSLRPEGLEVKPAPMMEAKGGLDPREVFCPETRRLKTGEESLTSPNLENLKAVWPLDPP
How it was run: as §1

[12] = target: T8, ETS2 (Homo sapiens, UniProt P15036 1-469)
T8 sequence: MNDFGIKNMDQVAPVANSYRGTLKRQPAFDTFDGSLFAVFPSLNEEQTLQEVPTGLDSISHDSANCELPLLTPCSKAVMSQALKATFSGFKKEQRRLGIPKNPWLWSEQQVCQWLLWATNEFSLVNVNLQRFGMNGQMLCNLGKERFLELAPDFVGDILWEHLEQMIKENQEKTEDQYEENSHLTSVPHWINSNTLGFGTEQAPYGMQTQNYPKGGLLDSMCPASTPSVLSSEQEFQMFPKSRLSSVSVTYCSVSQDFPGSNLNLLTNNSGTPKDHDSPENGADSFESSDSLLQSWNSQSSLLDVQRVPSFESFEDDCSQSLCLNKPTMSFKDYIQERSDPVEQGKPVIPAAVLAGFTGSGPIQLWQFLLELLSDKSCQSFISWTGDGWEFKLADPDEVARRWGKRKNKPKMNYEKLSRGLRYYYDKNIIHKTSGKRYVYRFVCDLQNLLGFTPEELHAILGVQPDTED
How it was run: as §1

[13] = target: T9, SPDEF (Homo sapiens, UniProt O95238 1-335)
T9 sequence: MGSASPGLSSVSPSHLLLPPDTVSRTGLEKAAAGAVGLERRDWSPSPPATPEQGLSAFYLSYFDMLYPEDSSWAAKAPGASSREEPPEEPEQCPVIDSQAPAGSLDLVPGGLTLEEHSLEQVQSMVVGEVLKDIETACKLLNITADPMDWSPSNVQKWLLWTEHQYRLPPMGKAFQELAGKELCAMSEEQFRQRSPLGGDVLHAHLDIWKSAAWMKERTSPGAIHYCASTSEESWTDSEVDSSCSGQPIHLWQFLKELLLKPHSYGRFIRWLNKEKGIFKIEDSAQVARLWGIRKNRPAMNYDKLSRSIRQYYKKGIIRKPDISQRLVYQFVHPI
How it was run: as §1

[14] = target: T10, ETV7 (Homo sapiens, UniProt Q9Y603 1-341)
T10 sequence: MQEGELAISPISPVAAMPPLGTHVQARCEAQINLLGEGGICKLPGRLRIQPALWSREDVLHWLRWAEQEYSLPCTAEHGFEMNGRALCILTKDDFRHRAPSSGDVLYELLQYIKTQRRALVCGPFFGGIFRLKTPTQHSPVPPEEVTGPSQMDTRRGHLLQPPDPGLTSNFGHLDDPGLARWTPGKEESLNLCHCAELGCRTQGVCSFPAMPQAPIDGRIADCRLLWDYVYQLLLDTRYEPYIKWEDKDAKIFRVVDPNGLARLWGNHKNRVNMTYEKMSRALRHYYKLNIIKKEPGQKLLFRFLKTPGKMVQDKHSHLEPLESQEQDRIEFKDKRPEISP
How it was run: as §1

[15] = target: T11, ELF5 (Homo sapiens, UniProt Q9UKW6-2 1-255)
T11 sequence: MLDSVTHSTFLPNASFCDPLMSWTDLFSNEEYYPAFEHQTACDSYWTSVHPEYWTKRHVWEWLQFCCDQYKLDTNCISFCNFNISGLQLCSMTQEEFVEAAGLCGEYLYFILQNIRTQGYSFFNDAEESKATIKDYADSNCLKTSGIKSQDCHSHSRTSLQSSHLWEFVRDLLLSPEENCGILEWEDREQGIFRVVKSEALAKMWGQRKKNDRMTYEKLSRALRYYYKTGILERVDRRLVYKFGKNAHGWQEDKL
How it was run: as §1

[16] = target: T12, ETV3 (Homo sapiens, UniProt P41162-2 1-143)
T12 sequence: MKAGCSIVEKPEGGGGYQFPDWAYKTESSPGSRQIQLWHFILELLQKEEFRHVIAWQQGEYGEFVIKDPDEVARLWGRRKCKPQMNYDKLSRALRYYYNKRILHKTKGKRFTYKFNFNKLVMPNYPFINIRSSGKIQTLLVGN
How it was run: as §1

[17] = target: ETV6 (Homo sapiens, UniProt P41212 1-452)
Sequence of ETV6 (P41212 whole entry): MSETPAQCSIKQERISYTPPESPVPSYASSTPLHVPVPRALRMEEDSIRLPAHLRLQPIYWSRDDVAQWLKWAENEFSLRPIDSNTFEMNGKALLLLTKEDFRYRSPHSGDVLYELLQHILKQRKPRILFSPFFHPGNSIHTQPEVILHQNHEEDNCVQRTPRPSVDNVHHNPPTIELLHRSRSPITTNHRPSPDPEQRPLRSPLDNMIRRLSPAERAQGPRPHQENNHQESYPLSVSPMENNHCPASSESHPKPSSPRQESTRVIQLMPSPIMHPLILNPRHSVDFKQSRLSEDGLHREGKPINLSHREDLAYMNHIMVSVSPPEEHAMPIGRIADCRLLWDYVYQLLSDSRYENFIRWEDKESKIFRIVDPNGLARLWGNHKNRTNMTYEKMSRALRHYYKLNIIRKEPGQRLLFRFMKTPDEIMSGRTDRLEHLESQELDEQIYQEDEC
How it was run: as §1

| Sequence | binding signal [1] | binding signal [2] | binding signal [3] | binding signal [4] | binding signal [5] | binding signal [6] | binding signal [7] | binding signal [8] | binding signal [9] | binding signal [10] | binding signal [11] | binding signal [12] | binding signal [13] | binding signal [14] | binding signal [15] | binding signal [16] | binding signal [17] |
| --- | --- | --- | --- | --- | --- | --- | --- | --- | --- | --- | --- | --- | --- | --- | --- | --- | --- |
| ACCGCC | 1.32 fold enrichment (6-mer frequency, TF over GST control) | 1.23 fold enrichment (6-mer frequency, TF over GST control) | 1.16 fold enrichment (6-mer frequency, TF over GST control) | 1.38 fold enrichment (6-mer frequency, TF over GST control) | 1.23 fold enrichment (6-mer frequency, TF over GST control) | 1.13 fold enrichment (6-mer frequency, TF over GST control) | 1.33 fold enrichment (6-mer frequency, TF over GST control) | 1.01 fold enrichment (6-mer frequency, TF over GST control) | 1.05 fold enrichment (6-mer frequency, TF over GST control) | 1.21 fold enrichment (6-mer frequency, TF over GST control) | 1.25 fold enrichment (6-mer frequency, TF over GST control) | 1.24 fold enrichment (6-mer frequency, TF over GST control) | 1.29 fold enrichment (6-mer frequency, TF over GST control) | 1.21 fold enrichment (6-mer frequency, TF over GST control) | 1.23 fold enrichment (6-mer frequency, TF over GST control) | 1.44 fold enrichment (6-mer frequency, TF over GST control) | 1.26 fold enrichment (6-mer frequency, TF over GST control) |
| CGGTTT | 1.44 fold enrichment (6-mer frequency, TF over GST control) | 1.21 fold enrichment (6-mer frequency, TF over GST control) | 1.23 fold enrichment (6-mer frequency, TF over GST control) | 1.21 fold enrichment (6-mer frequency, TF over GST control) | 1.23 fold enrichment (6-mer frequency, TF over GST control) | 1.11 fold enrichment (6-mer frequency, TF over GST control) | 1.24 fold enrichment (6-mer frequency, TF over GST control) | 1.05 fold enrichment (6-mer frequency, TF over GST control) | 1.32 fold enrichment (6-mer frequency, TF over GST control) | 1.23 fold enrichment (6-mer frequency, TF over GST control) | 1.14 fold enrichment (6-mer frequency, TF over GST control) | 1.2 fold enrichment (6-mer frequency, TF over GST control) | 1.36 fold enrichment (6-mer frequency, TF over GST control) | 1.2 fold enrichment (6-mer frequency, TF over GST control) | 1.31 fold enrichment (6-mer frequency, TF over GST control) | 1.22 fold enrichment (6-mer frequency, TF over GST control) | 1.23 fold enrichment (6-mer frequency, TF over GST control) |
